MsrA inhibitor – bovine MsrA enzyme inhibitors, primary screen, biochemical, absorbance, HTS. Methionine sulfoxide reductase A (Bos taurus). inhibition, % at 15.5 µM. actives 0.75% (n = 360,000). purified bovine MsrA, absorbance read-out; in the data active means inhibition above about 4.5%;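 further: 0% = vehicle wells with enzyme and 100% = reference inhibitor wells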
bovine MsrA act – bovine MsrA enzyme activators, primary screen, biochemical, absorbance, HTS; Methionine sulfoxide reductase A (Bos taurus); purified bovine MsrA, absorbance read-out; activation, % at 10.6 µM; actives 0.3% (n = 360,000); in the data active means activation above about 7.5%;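 further: 0% = vehicle and 100% = reference activator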
DAGLB inh – DAGLB lipase inhibitors, primary screen, biochemical, fluorescence, HTS; HEK293T DAGLB membrane lysate, EnzChek fluorogenic substrate; inhibition, % at 5.17 µM; actives 0.059% (n = 340,000); AID 504411, 2011; in the data active means inhibition above about 34%;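 further: 0% = enzyme with vehicle and 100% = wells lacking enzyme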
Target sequence (Q8NCG7 whole entry, looked up): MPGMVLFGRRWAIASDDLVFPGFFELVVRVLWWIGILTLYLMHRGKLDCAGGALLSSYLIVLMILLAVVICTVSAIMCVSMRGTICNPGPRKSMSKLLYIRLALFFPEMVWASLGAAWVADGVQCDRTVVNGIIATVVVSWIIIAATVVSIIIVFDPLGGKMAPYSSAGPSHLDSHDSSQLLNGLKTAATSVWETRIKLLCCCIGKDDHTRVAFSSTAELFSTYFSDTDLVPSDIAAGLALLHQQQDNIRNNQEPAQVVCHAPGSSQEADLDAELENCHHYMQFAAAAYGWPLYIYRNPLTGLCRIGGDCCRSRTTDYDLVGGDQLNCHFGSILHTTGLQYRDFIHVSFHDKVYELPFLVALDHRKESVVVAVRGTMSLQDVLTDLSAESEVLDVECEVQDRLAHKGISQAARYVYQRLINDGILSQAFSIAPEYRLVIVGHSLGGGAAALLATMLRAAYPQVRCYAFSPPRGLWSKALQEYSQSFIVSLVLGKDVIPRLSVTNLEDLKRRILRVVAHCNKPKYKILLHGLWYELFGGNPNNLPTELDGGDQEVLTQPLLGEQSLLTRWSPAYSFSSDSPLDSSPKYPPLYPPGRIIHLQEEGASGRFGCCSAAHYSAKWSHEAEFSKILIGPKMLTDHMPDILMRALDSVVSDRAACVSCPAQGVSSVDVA
NadD block – inhibitors of S. aureus NadD, primary screen, biochemical, colorimetric, uHTS; actives 0.78% (n = 360,000); Nicotinate-nucleotide adenylyltransferase NadD (Staphylococcus aureus N315); purified NadD enzyme, colorimetric absorbance read-out; inhibition, % at 20 µM; in the data active means inhibition above about 26%
DSG3 Ab inh – inhibitors of pemphigus antibody binding to DSG3, primary screen, biochemical, bead-based, flow cytometry, scFv-GFP; DSG3-coupled beads, scFv-anti-DSG3-GFP binding; stronger effect = lower value; Desmoglein-3 (Homo sapiens), P32926; binding (percent of control), % at 10 µM; actives 0.48% (n = 310,000); AID 588358, 2011;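 active means binding more than 3 SD below its plate's average and above zero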;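 further: hits lower antibody fragment binding to DSG3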
rCAG RNA binder – binders of r(CAG) RNA repeats, primary screen, biochemical, fluorescence; r(CAG) RNA repeat, TO-PRO-1 dye displacement fluorescence; inhibition, % at 3 µM; actives 1.3% (n = 370,000); AID 651821, 2012;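 active means inhibition above the plate cutoff, the mean of all test compounds on that plate plus 3 SD, cut at about 35% in these data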;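 further: 0% = DMSO alone and 100% = 100 µM mitoxantrone as full dye displacement; higher means more dye released from RNA so lower well fluorescence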
rCAG binder conf – small molecules binding CAG repeat RNA – biochemical, fluorescence, confirmation. shares compounds with rCAG RNA binder. r(CAG) RNA repeat, TO-PRO-1 dye displacement fluorescence. inhibition, % at 3 µM. actives 70% (n = 4,300). AID 652065, 2013;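 active means inhibition above a per-plate cutoff, the mean inhibition of sample wells plus 3 SD, cut at about 35% in these data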;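 further: loss of TO-PRO-1 fluorescence as compound displaces dye from 1x1 AA loop RNA; 0% = DMSO only wells and 100% = 100 µM mitoxantrone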
DNA CAG counter – displacement of TO-PRO-1 from CAG DNA duplex, counter-screen for rCAG RNA repeat binder project, biochemical, fluorescence, TO-PRO-1 dye, d(CAG) DNA oligo; shares compounds with rCAG RNA binder; actives 94% (n = 4,300); d(CAG) DNA oligo TO-PRO-1 dye displacement; inhibition, % at 3 µM;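 active means inhibition above its plate's cutoff, the mean test-well inhibition plus 3 SD, cut at about 4.8% in these data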;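 further: 0% = DNA dye mix with DMSO and 100% = 100 µM mitoxantrone; hits displace the dye from DNA and so lower well fluorescence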
dCAG dye DR – inhibitors of DNA CAG/GTC TO-PRO-1 complex, dose response, counter-screen for rCAG RNA repeat binder project, biochemical, fluorescence, TO-PRO-1 dye | shares compounds with rCAG RNA binder | DNA CAG/GTC duplex TO-PRO-1 dye displacement fluorescence | IC50, µM | actives 20% (n = 250); in the data active means IC50 below about 10 µM
An asterisk follows results filed as active; i = inactive; nt = not tested or not shown. Most compounds without a hit are left out; they make up all but 3.2% or so of the library.

SMILES	MsrA inhibitor	bovine MsrA act	DAGLB inh	NadD block	DSG3 Ab inh	rCAG RNA binder	rCAG binder conf	DNA CAG counter	others
O=C(Nc1ccc(S(=O)(=O)NC2=NCCCCC2)cc1)c1cccc(OC(F)F)c1	1	0	2	0	108	0	nt	nt
CCn1nc(NS(=O)(=O)c2ccc([N+](=O)[O-])cc2)c2cc3cccc(C)c3nc21	0	-4	27	-2	100	85*	69*	31*
O=S(=O)(c1ccccc1)N1CCN(S(=O)(=O)N2CCCCCC2)CC1	-2	-2	-2	-4	nt	3	nt	nt
CN(c1c2c(nc3ncnn13)CCCC2)C1CCCCC1	nt	nt	nt	nt	nt	-1	nt	nt
O=C(CN1CCCCC1)Nc1ccc(S(=O)(=O)c2ccc(NC(=O)CN3CCCCC3)cc2)cc1	0	2	-1	-4	121	3	nt	nt
Cc1cc(NC(=S)N(Cc2ccc(Cl)cc2)Cc2ccc(C(=O)O)cc2)ccc1Cl	-1	-2	6	18	108	69*	83*	47*
O=c1ccsc2ccccc12	1	-2	nt	5	nt	1	nt	nt
O=C(c1ccco1)N1N=C(c2cccs2)CC1c1cc([N+](=O)[O-])ccc1O (stereo unspecified)	5	-2	9	8	111	54*	35*	13*
CCOc1ccc(Br)cc1S(=O)(=O)Nc1ccc(Cl)c(S(=O)(=O)N(C)C)c1	-1	-1	2	-6	122	36*	34	9.0*
CC(C)[C@H](N)C(=O)N[C@@H](Cc1ccccc1)C(=O)N1CCC2CCN(S(=O)(=O)c3ccccc3)CC21 (stereo partly specified)	nt	nt	nt	nt	nt	4	nt	nt
O=C(Cn1sc2ccccc2c1=O)Nc1ccc(F)cc1	0	7	-1	0	53	2	nt	nt
COc1ccc2c(c1)C(CC(C)=O)N(c1ccc(-c3cccs3)cc1)C(c1ccsc1)=C2 (stereo unspecified)	3	-4	nt	11	nt	12	nt	nt
C[C@@H]1CN([C@@H](C)CO)S(=O)(=O)c2ccc(-c3ccc(C#N)cc3)cc2O[C@@H]1CN(C)Cc1ccccn1	0	-3	-2	-2	100	3	nt	nt
COCCNc1nc(Nc2ccc(C)cc2C)c2sccc2n1	1	-1	nt	1	nt	1	nt	nt
COc1ccc(/C(=N\Nc2ccccc2C(=O)O)c2ccccc2)cc1	1	-6	5	0	111	50*	43*	12*
CSc1nc(N)nc2c1ncn2CC(=O)NCCCN1CCCC1=O	0	-6	-2	-6	102	0	nt	nt
CCOC(=O)c1c(N)nn(C(=O)c2ccccc2F)c1-c1ccc(OC)cc1	0	4	-5	-10	nt	-2	nt	nt
O=C(O)CN1C(=O)/C(=C/c2ccsc2)SC1=S	3	-4	nt	-3	100	2	nt	nt
CCN(CC)C(=O)CSc1nc2c(sc(=S)n2-c2ccc(C)cc2C)c(=O)[nH]1	3	-6	6	8	106	39*	46*	15*
CC(C)CCN1C(=O)c2ccc(C(=O)Nc3ccc(O)cc3C(=O)O)cc2C1=O	0	-1	3	2	97	98*	84*	51*
Oc1ccc(/C=N/Nc2ccnc3cc(Cl)ccc23)c(O)c1O	2	-4	13	59*	93*	38*	59*	28*	dCAG dye DR=i
COc1ccc(S(=O)(=O)N(C)C[C@H]2Oc3ncc(-c4ccncc4)cc3C(=O)N([C@@H](C)CO)C[C@@H]2C)cc1	-1	4	-1	4	100	2	nt	nt
COc1cc(OC)cc(C2=Cc3ccccc3C(CC(C)=O)N2c2ccc(C#CC3(N)CCCCC3)cc2)c1 (stereo unspecified)	-1	3	nt	26	nt	11	nt	nt
CCN(c1cccc(C)c1)S(=O)(=O)c1c(C)[nH]c(C)c1C(=O)N1CCCCC1	1	-2	-2	-4	98	-6	nt	nt
CC(C)(C)c1ccc(/C=N/Nc2ccc(C(=O)O)cc2)cc1	3	-4	5	5	100	39*	36*	8.8*
SMILES	MsrA inhibitor	bovine MsrA act	DAGLB inh	NadD block	DSG3 Ab inh	rCAG RNA binder	rCAG binder conf	DNA CAG counter	others
O=C(COC(=O)c1ccc(NS(=O)(=O)c2cccs2)cc1O)Nc1nc2ccccc2s1	1	-5	3	15	101	73*	64*	29*
CC(=O)Nc1ccc(Nc2nc3ccccc3nc2NS(=O)(=O)c2ccc(Cl)c([N+](=O)[O-])c2)cc1	0	-4	14	12	102	91*	93*	76*
CCc1c(O)nc(SCC(=O)Nc2nc3ccccc3s2)n(C2CCCCC2)c1=O	0	-2	4	9	nt	40*	48*	15*
CCc1ccc([C@@H]2CC=C(C(=O)O)[C@H](c3ccc(F)cc3)N2S(=O)(=O)c2ccc(C)cc2)cc1	0	-3	9	5	104	80*	62*	24*
N#Cc1c(N(CCO)CCO)nc(N)c2c(N)nc3c(c12)CC(=O)N3CC1CCCO1 (stereo unspecified)	0	-8	4	-18	92	35*	10	5.7*
COc1cc(NS(=O)(=O)c2ccc(NC(=S)NC(=O)COc3ccccc3OC)cc2)nc(OC)n1	0	1	8	11	103	44*	59*	24*
COc1cc2c3c(c1)c(C1=NC(=S)NC1=O)c(O)n3C(C)(C)C=C2C	-1	3	5	-2	100	7	nt	nt
O=C(Nc1cc([N+](=O)[O-])ccc1O)c1ccc2c(c1)C(=O)N(Cc1ccco1)C2=O	0	-4	15	5	104	83*	64*	25*
CCOC(=O)c1cc(-c2ccccc2)sc1NC(=O)CC	1	-2	-17	-1	103	1	nt	nt
FC(F)(F)c1ccc2c(c1)C1C=CCC1C(c1ccncc1)N2 (stereo unspecified)	2	-4	11	4	95	44*	3	2

Assay outcomes as filed in PubChem.
